Measured values from PubChem BioAssay (NCI).
Compounds without any hit were thinned out: in the full panel of roughly 79,000, 15% have a hit. Activity calls are given as the source filed them. Cut-off read from the data, not from the text of the source: active = growth inhibition above about 70%; inactive = the rest.

Key:
[1] = NCI Yeast Anticancer Drug Screen. Data for the mec2-1 strain (AID 157); settings: S. cerevisiae mec2-1 strain, hits give high values
Procedure, shortened: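 Vehicle-treated cultures served as reference for growth inhibition of compound-exposed mec2-1 yeast.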

[2] = NCI Yeast Anticancer Drug Screen. Data for the rad14 strain (AID 159);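 note: 0% = growth of vehicle-treated control cultures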; settings: S. cerevisiae rad14 strain growth inhibition, hits give high values
Procedure, shortened: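 Readout: yeast growth inhibition, referenced to vehicle-only cultures. Strain bears a defined alteration in DNA damage repair.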

[3] = NCI Yeast Anticancer Drug Screen. Data for the sgs1 mgt1 strain (AID 161);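 note: 0% = growth of cultures given vehicle only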; settings: S. cerevisiae sgs1 mgt1 strain, hits give high values
Procedure, shortened: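 Genetically altered yeast, compound exposure, growth inhibition relative to vehicle.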

[4] = NCI Yeast Anticancer Drug Screen. Data for the CLN2oe strain (AID 163);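 note: 0% = growth of vehicle-only control cultures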; settings: S. cerevisiae CLN2oe strain, hits give high values
Procedure, shortened: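 Inhibition relative to vehicle-treated yeast is reported. Cells: strain with genetic alteration in cell-cycle control, grown with compound.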

[5] = NCI Yeast Anticancer Drug Screen. Data for the cln2 rad14 strain (AID 165);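 note: 0% = growth equal to vehicle treated cultures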; settings: S. cerevisiae cln2 rad14 strain, hits give high values
Procedure, shortened: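 Each compound was tested on cln2 rad14 yeast. Inhibition of growth was calculated against vehicle-exposed controls.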

[6] = NCI Yeast Anticancer Drug Screen. Data for the bub3 strain (AID 167); settings: S. cerevisiae bub3 mutant strain, hits give high values
Procedure, shortened: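 Part of a panel of yeast mutants defective in DNA damage repair or cell cycle regulation. Each strain is grown with compound, and inhibition is calculated relative to solvent-treated cultures.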

[7] = NCI Yeast Anticancer Drug Screen. Data for the wt2 strain (AID 169);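 note: 0% = growth of vehicle-treated yeast cultures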; settings: S. cerevisiae wt2 strain growth inhibition, hits give high values
Procedure, shortened: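 Inhibition of yeast growth was determined after compound treatment, normalised to controls receiving only vehicle.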

[8] = NCI Yeast Anticancer Drug Screen. Data for the mlh1 strain (AID 171);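 note: 0% = growth of vehicle-treated control cultures of the same strain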; settings: S. cerevisiae mlh1 strain growth inhibition, hits give high values
Procedure, shortened: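 Vehicle-normalised growth inhibition of a repair- or checkpoint-altered yeast strain following compound treatment.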

[9] = NCI Yeast Anticancer Drug Screen. Data for the sgs1 strain (AID 173);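 note: 0% = growth of vehicle-only control cultures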; settings: S. cerevisiae sgs1 mutant, hits give high values
Procedure, shortened: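 Screen format: yeast with repair or checkpoint alterations, compound exposure, growth read relative to vehicle.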

[10] = NCI Yeast Anticancer Drug Screen. Data for the mlh1 rad18 strain (AID 175); settings: S. cerevisiae mlh1 rad18 strain growth inhibition, hits give high values
Procedure, shortened: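 Vehicle-treated cultures served as the reference for growth inhibition in a yeast strain carrying DNA damage repair alterations exposed to each compound.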

[11] = NCI Yeast Anticancer Drug Screen. Data for the rad18 strain (AID 177); settings: S. cerevisiae rad18 mutant growth inhibition, hits give high values
Procedure, shortened: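 Test articles were incubated with altered yeast defective in DNA damage repair. Results are given as inhibition of growth versus vehicle.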

[12] = NCI Yeast Anticancer Drug Screen. Data for the rad52 strain (AID 147);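 note: 0% = growth of vehicle-treated control cultures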; settings: S. cerevisiae rad52 mutant growth inhibition, hits give high values
Procedure, shortened: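 Vehicle-treated cultures served as the reference for growth inhibition of compound-exposed yeast bearing a DNA repair mutation.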

[13] = NCI Yeast Anticancer Drug Screen. Data for the wt1 strain (AID 149);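 note: 0% = growth of vehicle-treated wt1 cultures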; settings: S. cerevisiae wt1 strain (SPY 50644) growth inhibition, hits give high values
Procedure, shortened: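 The wt1 strain was treated with compounds, and growth was compared with vehicle-treated cultures to give inhibition.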

[14] = NCI Yeast Anticancer Drug Screen. Data for the rad50EPP+ strain (AID 151);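 note: 0% = growth of vehicle-treated control cultures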; settings: S. cerevisiae rad50 mutant strain, hits give high values
Procedure, shortened: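 In this screen, rad50EPP+ yeast were exposed to compounds. Growth inhibition was scored against vehicle-treated controls.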

[15] = NCI Yeast Anticancer Drug Screen. Data for the mgt1 strain (AID 153); settings: S. cerevisiae mgt1 mutant growth inhibition, hits give high values
Procedure, shortened: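 mgt1 strain exposed; growth vs vehicle control recorded as inhibition.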

[16] = NCI Yeast Anticancer Drug Screen. Data for the rad50 strain (AID 155);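 note: 0% = growth of vehicle-only cultures of the same strain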; settings: S. cerevisiae rad50 strain growth inhibition, hits give high values
Procedure, shortened: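 Cells are treated with compound, grown, and their growth is then scored against vehicle-only cultures of the same repair-deficient yeast strain.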

[17] = at 5.0 µM (retest, dose inferred, filed as 0.5)
[18] = at 50.0 µM (retest, dose inferred, filed as 5.0)

Measured: growth inhibition

O=C1C=CC(=O)c2c(O)c(Nc3ccc(OC(F)(F)F)cc3)c(Cl)c(O)c21
inactive: [2]; at 1.2 µM 2% | [2]; at 3.7 µM 4% | [2]; at 11.0 µM 6% | [2]; at 33.0 µM 32% | [3]; [17] 35% | [3]; [18] 49% | [4]; at 1.2 µM -8% | [4]; at 3.7 µM 0% | [4]; at 11.0 µM -5% | [4]; at 33.0 µM 12% | [5]; [17] 19% | [5]; [18] 32% | [5]; at 50.0 µM 37.9% | [6]; at 1.2 µM -17% | [6]; at 3.7 µM -8% | [6]; [17] 26% | [6]; at 11.0 µM 1% | [6]; at 33.0 µM 48% | [6]; [18] 65% | [7]; at 1.2 µM -5% | [7]; at 3.7 µM -6% | [7]; at 11.0 µM -6% | [7]; at 33.0 µM 21% | [8]; at 1.2 µM 0% | [8]; at 3.7 µM 6% | [8]; at 11.0 µM 13% | [8]; at 33.0 µM 37% | [9]; at 1.2 µM 34% | [9]; at 3.7 µM 32% | [9]; at 11.0 µM 58% | [9]; at 33.0 µM 62% | [10]; [17] 13% | [10]; at 50.0 µM 68.7% | [11]; at 1.2 µM -2% | [11]; at 3.7 µM -2% | [11]; at 11.0 µM 4% | [11]; at 33.0 µM 45%
active: [1]; at 100.0 µM 94% | [2]; at 100.0 µM 92% | [3]; at 50.0 µM 73% | [4]; at 100.0 µM 83% | [6]; at 50.0 µM 82.2% | [6]; at 100.0 µM 91% | [7]; at 100.0 µM 93% | [8]; at 100.0 µM 87% | [9]; at 100.0 µM 96% | [10]; [18] 76% | [11]; at 100.0 µM 92%

Oc1ccc(NCn2c(=S)sc3ccccc32)cc1
active: [12]; at 100.0 µM 97% | [13]; at 100.0 µM 97% | [14]; at 100.0 µM 82% | [15]; at 33.0 µM 87% | [15]; at 100.0 µM 98% | [16]; [18] 100% | [16]; at 100.0 µM 95% | [1]; at 33.0 µM 84% | [1]; [18] 100% | [1]; at 50.0 µM 73.8% | [1]; at 100.0 µM 99% | [3]; [18] 99% | [3]; at 50.0 µM 91.2% | [4]; at 100.0 µM 97% | [5]; [18] 98% | [7]; at 100.0 µM 97% | [8]; at 100.0 µM 97% | [9]; at 100.0 µM 96% | [10]; [18] 100% | [11]; at 100.0 µM 96%
inactive: [12]; at 1.2 µM -1% | [12]; at 3.7 µM -10% | [12]; at 11.0 µM -7% | [12]; at 33.0 µM 38% | [13]; at 1.2 µM -24% | [13]; at 3.7 µM -17% | [13]; at 11.0 µM -16% | [13]; at 33.0 µM 29% | [14]; at 1.2 µM -6% | [14]; at 3.7 µM -21% | [14]; at 11.0 µM -25% | [14]; at 33.0 µM -16% | [15]; at 1.2 µM 14% | [15]; at 3.7 µM 17% | [15]; at 11.0 µM 37% | [16]; at 1.2 µM -2% | [16]; at 3.7 µM 12% | [16]; [17] 62% | [16]; at 11.0 µM 5% | [16]; at 33.0 µM 42% | [16]; at 50.0 µM 58.5% | [1]; at 1.2 µM 19% | [1]; at 3.7 µM 27% | [1]; [17] 63% | [1]; at 11.0 µM 26% | [3]; [17] 2% | [4]; at 1.2 µM -16% | [4]; at 3.7 µM -13% | [4]; at 11.0 µM -32% | [4]; at 33.0 µM 34% | [5]; [17] 58% | [5]; at 50.0 µM 40% | [7]; at 1.2 µM -28% | [7]; at 3.7 µM -14% | [7]; at 11.0 µM -10% | [7]; at 33.0 µM 64% | [8]; at 1.2 µM -44% | [8]; at 3.7 µM -23% | [8]; at 11.0 µM -9% | [8]; at 33.0 µM 63% | [9]; at 1.2 µM 4% | [9]; at 3.7 µM 5% | [9]; at 11.0 µM 4% | [9]; at 33.0 µM 69% | [10]; [17] 51% | [10]; at 50.0 µM 63% | [11]; at 1.2 µM -1% | [11]; at 3.7 µM -5% | [11]; at 11.0 µM -11% | [11]; at 33.0 µM 48%
